Here are results for 11 molecules from PubChem BioAssay.

Assay [1] can be described thus: hESC survival regulators, cell-based (AID 493140; call rule not given here;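 also: cells exposed to compounds for four days before counting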). The following applies: human embryonic stem cell survival screen; stronger effect = higher value.
The nature of assay [2]: liver-stage malaria parasite growth inhibition, primary screen, cell-based, HepG2, luciferase luminescence, HepG2 viability (AID 624349; in the data active = parasite load remaining mostly below about 12%, no sharp cut-off; inactive = mostly above about 10%;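 also: 100% = mean of DMSO negative control wells on the same plate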). The following applies: P. berghei liver stage in HepG2, luciferase luminescence, concentration not given here; parasite load remaining: stronger effect = lower value; viability: measured here: HepG2 viability without parasites.
Assay [3] in a line: sensitizers of A549 cells to miR-34 induction, primary screen, imaging, A549 dox-inducible miR-34, nuclei and caspase counts (AID 1347080). Particulars: A549 miR-34 inducible, Hoechst nuclei count, 48 h.
Assay [4] can be described thus: circadian clock period modulators, cell-based, LOPAC library, luminescence reporter (AID 2774; call rule not given here;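 also: values are relative to mean of DMSO wells on each plate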). Particulars: circadian reporter cells, at 7 µM, actives lie on both sides.
A short description of assay [5]: viability rescue of complex I mutant cybrids, primary screen, cell-based, galactose medium, ATP luminescence (AID 1645843;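 active = z-score of at least 1.8 in each of two replicates, scored against plate mean and spread of sample wells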;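 also: positive z means more ATP and so rescue of galactose-driven cybrid death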). The following applies: complex I mutant cybrid cells, 72 h, stronger effect = higher value.
Assay [6] concerns Hepatitis C virus NS3 helicase. The assay can be described thus: HCV NS3 helicase inhibitors, primary screen, biochemical, fluorescence polarization, LOPAC1280 library (AID 687035; in the data active = inhibition above about 37%). The following applies: Purified HCV NS3 helicase, Cy5-dT15 ssDNA binding fluorescence polarization; stronger effect = higher value; concentration not given here. (In fluorescence polarisation assays a small probe gives low polarisation when free and higher when bound to something large.)

The nature of assay [7]: Cy5 fluorescence quenching or enhancement artefacts, artefact control for HCV NS3 helicase inhibitor project, biochemical, LOPAC1280 (AID 687037; call rule not given here). Particulars: Cy5-DNA-NS3h complex fluorescence interference counterscreen. In general terms: The purpose of a counterscreen is to sort out artefacts and off-target activity.
Assay [8] has as its target ATP-dependent translocase ABCB1 (Homo sapiens) (UniProt P08183). In words: MDR1 (ABCB1) efflux transporter inhibition, cell-based (AID 377; in the data active = fluorescence slope change above about 50%). The following applies: MDR1-expressing cells, fluorescent substrate accumulation slope; stronger effect = higher value; concentration not given here.
The mark [9] stands for this setting: measured here: relative caspase fold change +Dox/-Dox.
The mark [10] stands for this setting: measured here: total cells with miR-34 induction, stronger effect = lower value.
The mark [11] stands for this setting: measured here: total cells without miR-34 induction.
The mark [12] stands for this setting: stronger effect = lower value, cell number ratio, induced over uninduced.

Values joined by “and” are separate entries in the source; they are usually repeats but may differ in a detail not shown here. Equal entries are not always repeated. Results filed as inconclusive are left out. Active and inactive are the calls of the source.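 The calls were made as follows, unless noted: active = compounds whose cell count with miR-34 switched on is under 0.7 times the count with it off; inactive = the rest.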

Sequence of ATP-dependent translocase ABCB1 (Homo sapiens) (P08183 whole entry, looked up): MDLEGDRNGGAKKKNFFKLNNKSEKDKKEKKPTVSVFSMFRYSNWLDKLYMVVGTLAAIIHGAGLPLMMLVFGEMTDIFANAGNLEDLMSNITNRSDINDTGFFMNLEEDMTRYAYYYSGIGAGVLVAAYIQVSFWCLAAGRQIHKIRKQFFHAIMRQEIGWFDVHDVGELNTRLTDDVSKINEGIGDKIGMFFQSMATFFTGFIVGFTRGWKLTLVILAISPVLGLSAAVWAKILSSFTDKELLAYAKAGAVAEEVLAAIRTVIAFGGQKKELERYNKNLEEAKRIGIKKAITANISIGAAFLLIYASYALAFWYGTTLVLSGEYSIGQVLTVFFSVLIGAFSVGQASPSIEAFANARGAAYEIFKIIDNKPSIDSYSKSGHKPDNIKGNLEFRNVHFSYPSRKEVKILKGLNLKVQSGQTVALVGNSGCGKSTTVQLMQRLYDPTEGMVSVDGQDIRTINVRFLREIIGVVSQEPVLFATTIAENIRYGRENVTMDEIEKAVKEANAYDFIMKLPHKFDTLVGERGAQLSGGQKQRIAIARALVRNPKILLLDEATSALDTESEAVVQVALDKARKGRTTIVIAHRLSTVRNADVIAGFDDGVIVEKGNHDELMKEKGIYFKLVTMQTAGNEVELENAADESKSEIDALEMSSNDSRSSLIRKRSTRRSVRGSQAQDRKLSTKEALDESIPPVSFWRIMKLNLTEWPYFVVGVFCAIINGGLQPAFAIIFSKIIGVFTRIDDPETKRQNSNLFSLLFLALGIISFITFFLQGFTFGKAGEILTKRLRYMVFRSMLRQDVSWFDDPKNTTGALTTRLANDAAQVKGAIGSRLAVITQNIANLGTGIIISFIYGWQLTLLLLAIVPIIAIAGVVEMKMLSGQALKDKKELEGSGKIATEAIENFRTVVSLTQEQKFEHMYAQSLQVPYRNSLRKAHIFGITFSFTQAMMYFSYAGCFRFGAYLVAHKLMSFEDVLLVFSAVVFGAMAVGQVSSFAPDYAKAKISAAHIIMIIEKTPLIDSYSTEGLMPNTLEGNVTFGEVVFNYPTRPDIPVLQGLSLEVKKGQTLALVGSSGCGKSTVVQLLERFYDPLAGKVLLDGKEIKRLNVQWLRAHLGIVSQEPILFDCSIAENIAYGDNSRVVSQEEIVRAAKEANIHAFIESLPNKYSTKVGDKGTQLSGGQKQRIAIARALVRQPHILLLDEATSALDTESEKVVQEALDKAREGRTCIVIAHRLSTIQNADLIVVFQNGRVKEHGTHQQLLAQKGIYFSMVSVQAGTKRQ

Regarding `COc1ccn(C)c(=O)c1C#N`, the survival in assay [1] was 4.25 (inactive). The parasite load remaining in assay [2] is 84.9% (inactive). Further, the viability in assay [2] is 97.3%. Further, the fold change was 0.883 (inactive) in assay [3] (stronger effect = lower value) and 1.32 in assay [3] (setting [9]). The cell count in assay [3] (setting [10]) was 9150; in assay [3] (setting [11]), 10400.
In the case of `NC(Cn1oc(=O)[nH]c1=O)C(=O)O` (stereo not drawn), the period change in assay [4] was -0.055 h (inactive). The fold change in assay [3] (stronger effect = lower value) was 0.991 (inactive); in assay [3] (setting [9]) it was 0.896. The values for the cell count in assay [3] (setting [10]) and in assay [3] (setting [11]) were 10000 and 10100, respectively. Moreover, in assay [5], the z-score is 0.64 (inactive).
Consider `NC(CCCCCP(=O)(O)O)C(=O)O` (stereo not drawn), for which the period change in assay [4] was -0.03 h (inactive). Moreover, the inhibition in assay [6] is -1% (inactive). In addition, the fluorescence ratio (interference) in assay [7] was 1 (inactive). For the same molecule, the fold change in assay [3] (stronger effect = lower value) is 1.02 (inactive); in assay [3] (setting [9]), 2.45. Besides, the values for the cell count in assay [3] (setting [10]) and in assay [3] (setting [11]) were 10400 and 10200, respectively. Further, the z-score in assay [5] is 0.42 (inactive).
For the molecule `CNCC(O)c1ccc(O)c(OC)c1` (stereo not drawn), the fluorescence slope change in assay [8] is 189% (active). In assay [1], the survival was 30.2 (inactive). The parasite load remaining in assay [2] was 40.2% (inactive) and 98.3% (inactive). Also, the viability in assay [2] was 47.9% and 90.3%. Moreover, the fold change is 0.905 (inactive) in assay [3] (setting [12]) and 1.46 in assay [3] (setting [9]). The cell count was 8830 in assay [3] (setting [10]) and 9760 in assay [3] (setting [11]).
As to `C/C=C1/C[C@@H](C)[C@](O)(CO)C(=O)OCC2=CCN3CC[C@@H](OC1=O)[C@@H]23`, the fluorescence slope change in assay [8] is 18.1% (inactive). In assay [1], the survival was 3.83 (inactive). Besides, the parasite load remaining in assay [2] is 209% (inactive) and 79.8% (inactive). For the same molecule, the viability in assay [2] was 107% and 75%. Besides, the fold change is 0.877 (inactive) in assay [3] (stronger effect = lower value) and 2.22 in assay [3] (setting [9]). Moreover, the cell count in assay [3] (setting [10]) is 8650; in assay [3] (setting [11]), 9870.
As for `C[C@]12CCC(O)CC1=CCC1C2CC[C@]2(C)C(=O)CCC12` (stereo partly drawn), the fold change in assay [3] (stronger effect = lower value) is 1.16 (inactive); in assay [3] (setting [9]), 1.21. Moreover, the cell count was 7950 in assay [3] (setting [10]) and 6860 in assay [3] (setting [11]). In addition, the z-score in assay [5] is -0.11 (inactive).
In the case of `COc1cc2c3cc1Oc1cc(ccc1O)C[C@@H]1c4c(cc(OC)c(O)c4Oc4cccc(c4)C[C@@H]3N(C)CC2)CC[N+]1(C)C`, the survival in assay [1] is 7.17 (inactive). Further, the parasite load remaining in assay [2] is 52.1% (inactive) and 85.1% (inactive). For the same molecule, the viability in assay [2] was 113% and 81.4%. In addition, the values for the fold change in assay [3] (setting [12]) and in assay [3] (setting [9]) were 0.822 (inactive) and 1.32, respectively. Also, the cell count was determined as 8210 in assay [3] (setting [10]) and 9980 in assay [3] (setting [11]).
On to `COc1ccc(C[C@@H]2NC[C@@H](O)[C@@H]2OC(C)=O)cc1`, for which the survival in assay [1] is 0.25 (inactive). Further, the parasite load remaining in assay [2] was 4.56% (inactive). Moreover, in assay [2], the viability is 32.9%. The figures for the fold change in assay [3] (stronger effect = lower value) and in assay [3] (setting [9]) were 0.95 (inactive) and 1.1, respectively. The cell count in assay [3] (setting [10]) came out at 1100; in assay [3] (setting [11]), 1160.
For the molecule `CCCCCCCCCCCCCCCC(=O)OC[C@H](COP(=O)([O-])OCC[N+](C)(C)C)OC(C)=O`, the survival in assay [1] was 57 (inactive). Also, the fold change in assay [3] (stronger effect = lower value) was 0.988 (inactive); in assay [3] (setting [9]) it was 1.32. The figures for the cell count in assay [3] (setting [10]) and in assay [3] (setting [11]) were 5610 and 5670, respectively.
With `CC[C@]1(O)CCC2C3CCC4=CCCCC4C3CC[C@@]21C` (stereo partly drawn), the fold change in assay [3] (stronger effect = lower value) is 1.01 (inactive); in assay [3] (setting [9]), 1.28. Moreover, the values for the cell count in assay [3] (setting [10]) and in assay [3] (setting [11]) were 5670 and 5590, respectively. Also, the z-score in assay [5] is -0.425 (inactive).
With `C[C@]12CC3SC3C[C@@H]1CC[C@@H]1[C@@H]2CC[C@]2(C)[C@@H](O)CC[C@@H]12` (stereo partly drawn), the survival in assay [1] was 17.5 (inactive). Also, the parasite load remaining in assay [2] is 87.8% (inactive). In addition, in assay [2], the viability is 72.9%. The fold change was 0.913 (inactive) in assay [3] (stronger effect = lower value) and 0.52 in assay [3] (setting [9]). Moreover, the cell count in assay [3] (setting [10]) was found to be 9130; in assay [3] (setting [11]), 10000.

By viability is commonly meant a read-out of living cells in per cent, often relative to untreated cells. In general, inhibition refers to the change of the read-out against control, counted positive when it falls.
